Source: PubChem BioAssay (Sanford-Burnham Center for Chemical Genomics)
The list is not random: actives were taken first. Their share in the collection is about 3%.
SENP7 inh – blocks the human protease SENP7; Q9BQF6; recombinant SENP7, Z-RLRGG-aminoluciferin luminescence, 40 min; inhibition, % at 5 µM; 330,000 compounds, 1.5% hits; AID 434973;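 active means inhibition above about 50% at the single test dose, limit read from the data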
Target sequence (Q9BQF6 706-1050 limits assumed): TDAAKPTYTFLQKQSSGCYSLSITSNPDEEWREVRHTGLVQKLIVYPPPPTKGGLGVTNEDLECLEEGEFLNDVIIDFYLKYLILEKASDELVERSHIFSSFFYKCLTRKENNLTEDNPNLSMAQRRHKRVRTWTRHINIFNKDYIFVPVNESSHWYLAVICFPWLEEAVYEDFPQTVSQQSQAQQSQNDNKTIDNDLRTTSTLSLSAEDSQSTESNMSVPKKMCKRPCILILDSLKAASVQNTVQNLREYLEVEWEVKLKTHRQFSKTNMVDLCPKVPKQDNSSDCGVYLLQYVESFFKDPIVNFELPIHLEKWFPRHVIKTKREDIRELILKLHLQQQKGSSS
SENP6 block – blocks the human protease SENP6 | 330,000 compounds, 1.8% hits | Q9GZR1 | Recombinant SENP6 catalytic domain, aminoluciferin luminescence | inhibition, % at 10 µM;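 active means inhibition above about 50% at the single tested dose, limit read from the data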
SENP8 block-1 – SENP8 protease inhibition | Q96LD8 | purified SENP8, Z-RLRGG-aminoluciferin cleavage, luminescence | inhibition, % at 10 µM | 330,000 compounds, 1.2% hits | AID 2540; in the data active means inhibition above about 50%
Target sequence (Q96LD8 whole entry, looked up): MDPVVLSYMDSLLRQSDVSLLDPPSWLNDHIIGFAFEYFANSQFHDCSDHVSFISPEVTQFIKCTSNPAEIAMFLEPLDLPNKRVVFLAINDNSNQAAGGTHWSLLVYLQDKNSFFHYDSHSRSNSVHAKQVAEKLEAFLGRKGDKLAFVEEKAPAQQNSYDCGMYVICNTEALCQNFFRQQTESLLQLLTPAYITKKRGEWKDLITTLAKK
C8 TRAIL sens – caspase-8 TRAIL sensitization; NB7+C8 cells + TRAIL, ATPlite viability luminescence; inhibition (viability loss, TRAIL sensitization), % at 10 µM; 360,000 compounds, 1% hits; AID 624354;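 active means compounds causing at least 50% loss of cell viability in the single-dose screen, relative to plate controls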
PPC-1+TRAIL kill – compounds killing PPC-1 cancer cells with TRAIL present (potentiator screen, no TRAIL-free arm); PPC-1 cells + TRAIL, ATPLite viability luminescence; AID 1443; cell killing (% activity), % at 4 µM or 5 µM; 220,000 compounds, 0.41% hits;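 active means cell killing above 50% in the first pass at 4 µM, then a duplicate retest at 5 µM averaging 50% or more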
SENP8 block-2 – inhibitors of human SENP8 protease | AID 602440 | 360,000 compounds, 0.64% hits | inhibition, % at 20 µM | Q96LD8 | recombinant SENP8, Nedd8 substrate fluorescence; in the data active means inhibition mostly above about 40%, no sharp cut-off; inactive means mostly below about 27%
Numbers stand for hits; 0 = inactive; - = no result given.

SMILES	SENP7 inh	SENP6 block	SENP8 block-1	C8 TRAIL sens	PPC-1+TRAIL kill	SENP8 block-2
O=C(CNCc1ccc(F)cc1)Nc1ccc(C(=O)N2CCCCC2)cc1	0	0	0	0	-	0
Cc1ccc2oc3ccccc3c(=O)c2c1	-	-	-	0	-	0
COc1ccc([N+](=O)[O-])cc1N(CC(=O)N(C)C)S(C)(=O)=O	0	0	0	0	0	0
c1csc(-c2ccc3ccccc3n2)c1	80	76	57	0	0	0
CCn1cc(C(=O)NCc2ccco2)c(=O)c2cc(S(=O)(=O)N3CC(C)CC(C)C3)ccc21 (stereo not given)	0	0	0	82.9	54.9	0
NC(=O)c1oc2ccccc2c1NC(=O)c1ccc([N+](=O)[O-])o1	0	0	0	74	-	0
O=C(CSc1ncccn1)NC(=O)Cc1ccccc1	0	0	0	0	-	0
Cc1cc2nc(-c3ccc(SCC(=O)Nc4nccs4)nc3)[nH]c2cc1C	-	-	-	59.2	0	0
O=C(Nc1ccc(S(=O)(=O)N2CCCC2)cc1)c1cncc(Br)c1	0	0	0	0	-	0
Cc1ccccc1N=Nc1c(C)[nH]n(-c2ccccc2)c1=O	-	-	-	-	0	-
O=C(OCC12CC3CC(CC(C3)C1)C2)c1ccc(NCc2cc(O)ccc2O)cc1	-	-	-	92.5	-	0
COc1ccc(Cc2nnc(Nc3c(C)cccc3C)o2)cc1OC	0	0	0	0	0	0
C[C@H](CO)N1C[C@H](C)[C@@H](CN(C)C(=O)NC2CCCCC2)Oc2c(NS(=O)(=O)c3ccccc3)cccc2C1=O	0	0	0	50	-	0
O=C(NNC1=NS(=O)(=O)c2ccccc21)c1ccc([N+](=O)[O-])cc1	0	0	0	61	-	0
O=C(Cn1ncc(Cl)c(Cl)c1=O)NCC1CCCCC1	-	-	-	95	0	0
Cc1nnc(SCC(=O)Nc2ccc(-c3nc4ccccc4s3)cc2)s1	-	-	-	67	0	0
O=C1Nc2ccccc2/C1=N\N=C\c1ccc(O)c(O)c1	0	0	0	57.5	0	56.7
CO[C@@H]1CN(C)C(=O)c2cc(NC(=O)NC3CCCCC3)ccc2OC[C@@H](C)N(CCc2ccccc2)C[C@@H]1C	-	-	-	0	-	0
O=S(=O)(N=C1C=CC(=NS(=O)(=O)c2ccccc2)c2ccccc21)c1ccccc1	-	-	-	0	-	74.4
COc1cccc(CN(C)C(=O)CN2C(=O)NC(c3ccccc3)(c3ccccc3)C2=O)c1	0	0	0	0	-	0
Cc1ccnc(Nc2nc(-c3ccc(Cl)cc3)cs2)c1	0	0	0	0	-	0
O=C1N=C2N(CCN3CCCCC3)c3ccccc3N2/C1=C\c1ccc([N+](=O)[O-])s1	-	-	-	0	-	0
CCc1ccc(/C=N/NC(=O)c2c[nH]c3ccccc23)s1	0	0	0	54.5	0	0
CC1(C)CC(=O)C2=C(C1)OC(N)=C(C#N)C2c1ccccc1[N+](=O)[O-] (stereo not given)	0	0	0	0	0	0
Cc1ccccc1Oc1cc(-n2ncc(Cl)c(Cl)c2=O)ncn1	-	-	-	97	0	0
SMILES	SENP7 inh	SENP6 block	SENP8 block-1	C8 TRAIL sens	PPC-1+TRAIL kill	SENP8 block-2
OC[C@@H]1CN(Cc2ccc(Cl)cc2)C[C@H](n2cnc3c(NC4CCC4)ncnc32)O1	-	-	-	0	-	0
CNc1nc(N/N=C/c2cc([N+](=O)[O-])ccc2F)nc(Nc2ccccc2)n1	-	-	-	57.6	-	0
O=C(O)c1cc(NN=Nc2ccc(Br)cc2)cc([N+](=O)[O-])c1	0	52.3	0	0	0	0
Cc1cc(C)c(S(=O)(=O)/N=C2\C=C(NS(=O)(=O)c3ccccc3)C(=O)c3ccccc32)c(C)c1	0	0	0	0	-	73.3
CCC1=NN(C(=O)c2ccc(C)cc2)C(O)(c2ccc(Br)cc2)C1 (stereo not given)	0	0	0	0	0	0
Cc1ccc(Nc2nc(NCc3ccco3)c3ccccc3n2)cc1	0	0	0	71	0	0
O=C1CN(C(=O)Cn2ncc(Cl)c(Cl)c2=O)c2ccccc2N1	-	-	-	94	0	0
CC(=O)Nc1cc2c(cc1[N+](=O)[O-])-c1ccccc1C2O (stereo not given)	-	-	-	0	-	41.3
COC(=O)CSc1ncnc2c1sc1nc3c(cc12)COC(C)(C)C3	0	0	0	73	0	0
CCN(CC)CCCn1c2c(c(SCC(=O)Nc3ccc4c(c3)OCCO4)nc1=O)CCC2	0	0	0	0	-	0
O=C1/C(=C/c2ccc(O)cc2)SC(=S)N1CC1CCCO1 (stereo not given)	0	0	0	0	0	0
O=C1C(=O)c2c(C(=O)c3ccccc3)coc2-c2ccccc21	0	0	0	0	0	60.6
COc1ccc(-c2csc(Nc3ccccn3)n2)cc1OC	0	0	0	0	-	0
O=C(O)c1ccc(N/N=C/c2ccc3nccnc3c2)cc1	100.5	98.0	97.1	0	0	0
Cc1cc(C(=O)Cn2nc(C(=O)O)c3ccccc3c2=O)c(C)n1-c1ccccc1	0	0	0	76	0	0
O=C(Nc1nc2ccccc2s1)c1ccccc1[N+](=O)[O-]	0	0	0	0	-	0
CCOC(=O)c1c(-c2cccs2)csc1NC(=O)c1ccncc1	0	0	0	0	0	0
Cc1cc2nc(-c3ccc(SCC(=O)Nc4ccc(S(=O)(=O)N5CCCC5)cc4)nc3)[nH]c2cc1C	0	0	0	72.0	63.3	0
CC(=O)N1CCc2cc(S(=O)(=O)CCC(=O)Nc3cc(C)cc(C)c3)ccc21	0	0	0	0	-	0
N#CC(C#N)=Cc1ccc(NC(=O)c2ccc(Br)cc2)cc1	0	0	0	0	0	0
Cc1ccc2nc(-c3ccc(NC(=O)CCS(=O)(=O)c4ccccc4)cc3)sc2c1	0	0	0	88	0	0
COc1ccccc1N(C(=O)CCl)c1cn(C(C)=O)c2ccccc12	0	0	0	92.5	0	0
CC1(C)Cc2nc3sc4c(SCC(=O)NCc5ccccc5)ncnc4c3cc2CO1	0	0	0	0	0	0
O=C(O)c1cc(NN=Nc2cccc(S(=O)(=O)O)c2)cc([N+](=O)[O-])c1	0	0	0	0	-	0
Cc1ccccc1N=Nc1c(O)[nH]c2ccccc12	0	0	0	0	-	0
CC(O)CC(=O)OC[C@]12CC[C@H]3[C@@](C)(CC[C@H]4C(C)(C)CCC[C@]34C)[C@@H]1CC(C1=CC(=O)OC1O)O2 (stereo not given in full)	-	-	-	86.2	-	0
CS(=O)(=O)N1N=C(c2ccc(Cl)cc2)CC1c1cccs1 (stereo not given)	0	51.1	0	0	0	0
O=C(Nc1c[nH]c(=O)[nH]c1=O)c1cccc([N+](=O)[O-])c1	0	0	0	0	-	0
CN1CCN(C(=O)C[C@@H]2C=C[C@H](NS(=O)(=O)c3cccc(F)c3)[C@@H](CO)O2)CC1	-	-	-	0	-	0
